According to PubChem BioAssay (NCI):
Compounds without any hit were thinned out: in the full panel of roughly 83,000, 20% have a hit.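 Cells were grown in 96-well plates and exposed to the test compound at a single concentration for 48 hours; results are reported as percent growth, with values below 10 considered active.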 A number with no mark means an inactive call. The source made the active and inactive calls.

Assays:
Test in all cases: NCI-60 one-dose screen, 48 h (100 = growth as untreated, 0 = no growth, -100 = all killed)
Conditions in all cases: 10 µM
BT-549 breast = system: BT-549 breast
MDA-MB-435 melanoma = system: MDA-MB-435 melanoma
SW-620 colon = system: SW-620 colon
MCF7 breast = system: MCF7 breast
HCT-116 colon = system: HCT-116 colon
HCC-2998 colon = system: HCC-2998 colon
KM12 colon = system: KM12 colon

| SMILES | growth (BT-549 breast) | growth (MDA-MB-435 melanoma) | growth (SW-620 colon) | growth (MCF7 breast) | growth (HCT-116 colon) | growth (HCC-2998 colon) | growth (KM12 colon) |
| --- | --- | --- | --- | --- | --- | --- | --- |
| N#Cc1ncc(Br)c(NC2CCCCCC2)n1 | 98.4% | 103% | 113% | 92.1% | 104% | 111% | 113% |
| Cc1ccc(CC#N)cc1C | 124% | 88.4% | 109% | 104% | 93% | 103% | 94.7% |
| Cc1cccc2c(NCCN(C)C)c3cccc(C(=O)NCCN(C)C)c3nc12 | 18.2% | 8.12% (active) | 4.11% (active) | 2.67% (active) | 8.86% (active) | -22.8% (active) | -27.6% (active) |
| CN1CC[C@@H](c2c(O)cc(O)c3c(=O)cc(-c4ccccc4Cl)oc23)[C@@H](O)C1 | -22.8% (active) | -91.2% (active) | 9.83% (active) | 9.53% (active) | 8.46% (active) | -34% (active) | -34% (active) |
| COc1ccc(-c2nnc(-c3c(-c4ccccc4)nc4ncccn34)o2)cc1OC | 88.6% | 117% | 109% | 102% | 103% | 106% | 100% |
| C=C(C(=O)c1ccccc1)C(NC(C)(C)C)c1ccccc1 (stereo not given) | 34.8% | 7.63% (active) | -19.7% (active) | 9.57% (active) | -90.6% (active) | 1.14% (active) | 25.8% |
| Cc1cc(C)c2c(n1)sc1c(Nc3ccc(Cl)cc3)ncnc12 | 29.8% | 27.3% | 34% | 16.5% | 15.1% | 54.4% | 43.1% |
| Nc1ccc2c(c1)C1(CCC2)NC(=O)NC1=O (stereo not given) | 102% | 102% | 104% | 97.2% | 101% | 115% | 102% |
| Cc1cc2ccccc2nc1-c1ccccc1F | 92.2% | 111% | 106% | 101% | 102% | 109% | 110% |
| CC(C)N(CCNc1nc(C(Cl)(Cl)Cl)nc2cc(Cl)ccc12)C(C)C | 21.3% | -47.2% (active) | -30.6% (active) | -85.6% (active) | -90.6% (active) | -50.2% (active) | -79.1% (active) |
| COc1ccc(Nc2cc(C)nc(NCCCNc3ccnc4cc(Cl)ccc34)n2)cc1 | -82.9% (active) | -92.4% (active) | -56.7% (active) | -48.8% (active) | -96.6% (active) | -70% (active) | 20% |
| CCN(CC)CCCC(C)Nc1ccc2ccc(Cl)cc2n1 (stereo not given) | 96.2% | 109% | 97.9% | 99.6% | 92.2% | 92.8% | 104% |
| O=C1ON=[N+](c2ccc(Cc3ccc([N+]4=NOC(=O)C4CN4CCOCC4)cc3)cc2)C1CN1CCOCC1 (stereo not given) | 60.7% | 4.71% (active) | 67.7% | 45.6% | 63.7% | 80.5% | 54.3% |
| O=C1/C(=C/c2ccc(Cl)cc2)SC(=Nc2ccc(Cl)cc2)N1Cc1nc2ccccc2[nH]1 | 104% | 76.3% | 74.9% | 59% | 53.8% | 62% | 76.7% |
| COc1cccc(C(=O)Nc2ccc(CN3CCc4nc5cc(OC)c(OC)cc5cc43)cc2)c1 | 65% | 39.5% | 59% | 12% | 38.9% | 14.1% | 16.4% |
| N#Cc1ncc(-c2cc(F)c(F)c(F)c2)c(NC2CCCCCC2)n1 | 100% | 95.5% | 92.8% | 79.1% | 84.4% | 91.9% | 78.7% |
| Fc1ccc(-c2nnc(-c3c(-c4ccc(F)cc4)nc4ccccn34)o2)cc1 | 60.2% | 85.1% | 91.1% | 59.8% | 45.4% | 94.1% | 79.9% |
| CN(C)CCCn1c(=O)c2ccccc2c2cnc3[nH]ccc3c21 | 34.1% | 11.9% | 5.02% (active) | 1.25% (active) | 2.85% (active) | 30.3% | 9.58% (active) |

| SMILES | growth (BT-549 breast) | growth (MDA-MB-435 melanoma) | growth (SW-620 colon) | growth (MCF7 breast) | growth (HCT-116 colon) | growth (HCC-2998 colon) | growth (KM12 colon) |
| --- | --- | --- | --- | --- | --- | --- | --- |
| COc1cc(C(=O)N2CCN(c3ccccc3OC)CC2)c(N)cc1OCCCN1CCN(c2ccccc2OC)CC1 | 94.4% | 101% | 90.6% | 96% | 81.9% | 101% | 88.4% |
| COc1cc(-c2cc(/C=C/C(=O)c3ccc(Cl)c(Cl)c3)[nH]n2)cc(OC)c1OC | 71% | 43% | 60.7% | 19.3% | 36% | 107% | 26.2% |
| O=C(O)CC(Cl)C(Cl)CC(=O)O (stereo not given) | 97.5% | 93.8% | 103% | 105% | 111% | 110% | 101% |
| COc1ccc(-c2nc3ccccn3c2-c2nnc(-c3cc(OC)c(OC)c(OC)c3)o2)cc1 | 42.7% | 96.2% | 74.9% | 63.4% | 32.1% | 85.4% | 65% |
| N=C1c2nc3n(c2C(=O)c2nc4n(c21)CCCC4)CCCC3 | -37.2% (active) | -82.5% (active) | 23.7% | -6.98% (active) | 65.8% | 87.3% | 66.7% |
| CN(C)Cc1cn(-c2ncc(-c3ccc(C(F)(F)F)cc3)c(NC3CCCCCC3)n2)nn1 | 94.6% | 95.2% | 99.4% | 70.3% | 66.3% | 94.8% | 86.3% |
| Nc1ncn(C2OC(CO)C(O)C2O)c(=O)n1 (stereo not given) | -9.44% (active) | 3.05% (active) | 29.3% | 11.5% | -32% (active) | -1.48% (active) | -15.8% (active) |
| CCOC(=O)CCC(NC(=O)c1ccc(N)cc1)C(=O)OCC (stereo not given) | 44.8% | 117% | 107% | 103% | 106% | 105% | 106% |
| Cc1cccc(C)c1NC(=O)c1sc2nc3c(cc2c1N)C(=O)CCC3 | 90.7% | 13% | 72.2% | 54.6% | 90.6% | 72.5% | 56.3% |
| Oc1[nH]c2ccc(Cl)cc2c1/C=c1/ccc2c(c1)N=C(c1cccs1)N=2 | 57.4% | 39% | 85.9% | 10.1% | 52.9% | 88.6% | 58% |
| COc1cc2cc3c(nc2cc1OC)CCN3Cc1ccc(NC(=O)Nc2cc(C(F)(F)F)cc(C(F)(F)F)c2)cc1 | 106% | 76.4% | 88.3% | 49.3% | 66.7% | 83.4% | 68.6% |
| O=[N+]([O-])c1ccc(N/N=C/c2cccc3ccccc23)nc1 | 106% | 118% | 117% | 75.6% | 95.8% | 101% | 99.1% |
| COc1cc(/C=C/C(=O)c2ccc(Cl)cc2)ccc1OS(=O)(=O)c1ccc(C)cc1 | 134% | 81.2% | 6.82% (active) | 11.2% | 12.9% | 112% | 81.2% |
| COc1cc(-c2nc(Nc3nc4ccccc4s3)[nH]c(=O)c2C#N)cc(OC)c1O | 98.1% | 120% | 110% | 95.7% | 94.7% | 104% | 114% |
| Nc1nc(N)c(NC(=O)CNc2ccc(C(=O)O)cc2)c(N)n1 | 116% | 105% | 105% | 91.3% | 113% | 107% | 114% |
| FC(F)(F)c1ccc(-c2cnc(Cl)nc2N2CCC3(CC2)OCCO3)cc1 | 97.1% | 101% | 103% | 98.9% | 82.7% | 102% | 96.3% |
| O=C1C(=O)c2ccccc2C(O)=C1CCCc1ccc(C2CCCCCC2)cc1 | 58.2% | 33.9% | 32.9% | 25.5% | 24.6% | 8.94% (active) | 37.8% |
